A short description of assay [1]: NCI Yeast Anticancer Drug Screen. Data for the rad50 strain (AID 155).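 Further: 0% = growth of vehicle-only cultures of the same strain.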 The note with it: S. cerevisiae rad50 strain growth inhibition; at 50.0 µM; active compounds read high. The method in brief:
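Vehicle-treated cultures provide the reference for the growth inhibition reported for compound-exposed, repair-deficient yeast.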

Assay [2] is described as follows: NCI Yeast Anticancer Drug Screen. Data for the mec2-1 strain (AID 157). Conditions: S. cerevisiae mec2-1 strain, at 50.0 µM, active compounds read high. The method in brief: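 Strain: mec2-1 (DNA repair/cell cycle alteration). Compound exposure, then growth measured; inhibition expressed relative to vehicle.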
Assay [3] is described as follows: NCI Yeast Anticancer Drug Screen. Data for the sgs1 mgt1 strain (AID 161).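 Further: 0% = growth of cultures given vehicle only.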 Conditions: S. cerevisiae sgs1 mgt1 strain, at 50.0 µM, active compounds read high. The method in brief:
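Test agents were incubated with a DNA-repair-mutant yeast strain. Growth was then read and compared against vehicle-treated controls.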

The nature of assay [4]: NCI Yeast Anticancer Drug Screen. Data for the cln2 rad14 strain (AID 165).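 Further: 0% = growth equal to vehicle treated cultures.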 Conditions: S. cerevisiae cln2 rad14 strain, at 50.0 µM, active compounds read high. The method in brief:
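Compounds are applied to the cln2 rad14 yeast strain, and growth is then compared with that of vehicle-treated cultures to give inhibition.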

Assay [5] is described as follows: NCI Yeast Anticancer Drug Screen. Data for the mlh1 rad18 strain (AID 175). The note with it: S. cerevisiae mlh1 rad18 strain growth inhibition; at 50.0 µM; active compounds read high. In a few lines:
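Read-out is yeast growth inhibition, calculated against vehicle-only controls. The compound was applied to a strain engineered with DNA damage repair alterations.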

About 79,000 compounds went through this panel and 15% of them were active in at least one assay; those are over-represented in the sample as a whole. Unmarked numbers belong to inactive results. Calls of active or inactive are those of the source. No stated cut-off is given here; in the data, active means growth inhibition above about 70%; inactive means the rest.

On to `Nc1ccc(S(=O)(=O)Nc2nc3ccccc3nc2Nc2ccc(S(N)(=O)=O)cc2)cc1`, for which the growth inhibition in assay [1] was 6.3%; in assay [2], -5.05%; in assay [3], -13.8%; in assay [4] it was -13.7%; in assay [5] it was -13.6%.

Consider `C(/C=C/c1ccccc1)=C1SCCCS1`, for which the growth inhibition in assay [1] is 0.55%; in assay [2], -7.6%; in assay [3], -4.7%; in assay [4] it was -18.9%; in assay [5], -4.6%.

As to `CN1CCS(=O)(=O)CC1`, the growth inhibition in assay [1] was 5.4%; in assay [2] it was -40%; in assay [3], -17.6%; in assay [4], -2.55%; in assay [5] it was 5.05%.

As for `O=C1C2C3C=CC(C2C(=O)N1CCl)C1C2C(=O)N(CCl)C(=O)C2C31` (stereo not given), the growth inhibition in assay [1] is 4.2%; in assay [2], 21.1%; in assay [3] it was 7.85%; in assay [4], -5.85%; in assay [5] it was 18.7%.

For `NNc1ccc(C(=O)O)cc1`, the growth inhibition in assay [1] is -3.6%; in assay [2] it was 12.1%; in assay [3], -2.1%; in assay [4], 11%; in assay [5], -4.9%.

Turning to `COC1C=C(Br)C(=O)C(C)O1` (stereo not given), the growth inhibition in assay [1] is 5.7%; in assay [2], 1.3%; in assay [3], -25.6%; in assay [4], -2.3%; in assay [5], -1.8%.

Consider `O=C1c2cc(Cl)ccc2NC(=NC2CCCC2)C2CSCN12` (stereo not given), for which the growth inhibition in assay [1] was 7.8%; in assay [2], -13.2%; in assay [3] it was 2.8%; in assay [4], -6.35%; in assay [5] it was 16.6%.

For the compound `O=C(NCCN1CCCCC1)c1cccc(I)c1`, the growth inhibition in assay [1] was 2.45%; in assay [2] it was -4.85%; in assay [3], 15.5%; in assay [4], 28.3%; in assay [5] it was 16%.

Consider `CN(CC(=O)O)Cc1ccccc1`, for which the growth inhibition is 9.5% in assay [1]; 19.4% in assay [2]; 10.5% in assay [3]; -13.9% in assay [4]; 3.3% in assay [5].

Take `C=C1C(=O)O[C@H]2/C=C(/C)C3=CC(=O)[C@@](C)(C[C@@H](OC(=O)/C(C)=C\C)C12)O3` (stereo not given in full): the growth inhibition in assay [1] is 73.5% (active); in assay [2], 80.8% (active); in assay [3] it was 81.2% (active); in assay [4], 64.8%; in assay [5], 75.8% (active).

Take `CCCC(=O)c1ccc(=O)n(C)c1`: the growth inhibition was 18.2% in assay [1]; 9.8% in assay [2]; -4.4% in assay [3]; -2.1% in assay [4]; 17.9% in assay [5].

Consider `OC1c2ccccc2OC2(N3CCCC3)CCCCC12` (stereo not given), for which the growth inhibition is -5.6% in assay [1]; -29.9% in assay [2]; -13.2% in assay [3]; -15.7% in assay [4]; 1.2% in assay [5].

Take `COC1=CC(O)(CC(N)=O)c2ccccc2C1=O` (stereo not given): the growth inhibition in assay [1] is -5.3%; in assay [2], -8.65%; in assay [3], 10.6%; in assay [4], -11.4%; in assay [5], 4.85%.

For `COc1cccc(NCNC2Nc3ccccc3N2)c1`, the growth inhibition in assay [1] was 25.1%; in assay [2], 10.1%; in assay [3], -0.75%; in assay [4], -23.4%; in assay [5], 19.8%.

For the compound `CSc1nc(SC)c(Nc2cccc(C)c2)c(SC)n1`, the growth inhibition in assay [1] is -8.65%; in assay [2] it was 7.7%; in assay [3], 4.2%; in assay [4] it was -38%; in assay [5] it was -0.3%.

Turning to `O=C(CO)C(O)C(O)C(O)CO` (stereo not given), the growth inhibition in assay [1] is 1.65%; in assay [2] it was -9.75%; in assay [3], -7.45%; in assay [4], 8.75%; in assay [5], 0.95%.

Take `C/C(CC(=O)Nc1cccc(Cl)c1C)=N\N=C(N)N`: the growth inhibition in assay [1] was -10.2%; in assay [2] it was -27.6%; in assay [3] it was -15.2%; in assay [4], 19.4%; in assay [5], -8.9%.

On to `NNCCc1n[nH]c(=O)n1N`, for which the growth inhibition in assay [1] is -3.5%; in assay [2] it was -18.4%; in assay [3], 9.55%; in assay [4], 2.55%; in assay [5], -8.15%.

On to `COc1ccc(OC)c(N=Nc2c(C)nc(N)nc2C)c1`, for which the growth inhibition in assay [1] was 11.3%; in assay [2] it was 4.4%; in assay [3], 7.85%; in assay [4], -32.6%; in assay [5], 10.2%.

On to `COc1cc(OC)c2nc3ccccc3c(NCCC[N+](C)(C)[O-])c2c1[N+](=O)[O-]`, for which the growth inhibition in assay [1] is 7.65%; in assay [2], -33.6%; in assay [3], -12.9%; in assay [4], -22.2%; in assay [5], -17.8%.

Turning to `Cc1nc2c(sc3ccccc3n2C)c2nc3c(sc4ccccc4n3C)c(C)c12`, the growth inhibition in assay [1] is -3.95%; in assay [2], -4.2%; in assay [3], 1.45%; in assay [4], -24.4%; in assay [5], 15.1%.

For the compound `COC(=O)C1C(COS(C)(=O)=O)ON2CCC(OC)(OC)C12` (stereo not given), the growth inhibition in assay [1] is 4.85%; in assay [2], 11.1%; in assay [3], 17.8%; in assay [4], -15.8%; in assay [5] it was 43.1%.

`CN1C(=O)NC(C)(C)C1=O`: the growth inhibition was -1.5% in assay [1]; 3.3% in assay [2]; -1.75% in assay [3]; -13.7% in assay [4]; -4.95% in assay [5].

As to `OCc1ccc2ccc3ccc(CO)nc3c2n1`, the growth inhibition in assay [1] is 14.4%; in assay [2], 15.4%; in assay [3] it was 5.6%; in assay [4], -25.4%; in assay [5], 13.9%.

These data come from PubChem BioAssay (NCI).
